This excerpt belongs to a sample that is enriched for hits.
Tgondii IFNg: T. gondii growth inhibition with IFN-gamma, primary screen, cell-based; 3.8% of 69,000 active; AID 1259416, 2018; Toxoplasma gondii growth in IFN-gamma-treated host cells; active compounds read low; activity change, negative = inhibition, % (no concentration beside the values); in the data active = activity change below about -70%, passing the limit was not always enough;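 note: host cells are HeLa cells infected with Toxoplasma gondii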
Hits are given with their value; . = inactive; ! = not active in a repeat.

SMILES	Tgondii IFNg
Cc1cccc(CN2C[C@H]3[C@H](C(=O)N4CCOCC4)CCS(=O)(=O)[C@H]3C2)c1	.
Cc1cccc(C(=O)N2CCc3c([nH]c4ccccc34)C2c2ccc(F)cc2)c1 (centres undefined)	.
CCn1ccc2cc(S(=O)(=O)N3CCC(C(=O)NCc4cccnc4)CC3)ccc21	.
Cc1cccc(CC(=O)NCCc2csc(-c3cccc(F)c3)n2)c1	.
Cc1ccc(Nc2nc(C(=O)N3CCOCC3)nc3ccccc23)cc1	.
O=C(NC(=S)Nc1cccnc1)c1ccccc1	.
Cn1ncc2c1C(COCC1CC1)CN(C(=O)c1cccnc1)C2 (centres undefined)	.
COc1ccc(NC(=O)c2nc(Nc3ccc(C)cc3)c3ccccc3n2)c(OC)c1	-112
Fc1ccc2nc(C3CCCN3Cc3nc(-c4ccco4)no3)[nH]c2c1 (centres undefined)	.
O=C1CCCN1CCCNc1nc(-c2ccc(Cl)cc2)nc2c1CNC2	.
CCCc1oncc1C(=O)N1CCCC2(CNC(=O)O2)C1 (centres undefined)	.
Cc1nc(-c2ccc(F)cc2)sc1CCNC(=O)c1c(F)cccc1Cl	.
CCOC(=O)Cc1ccc(NC(=O)N2CCC3(CC2)Nc2ccccc2-n2cccc23)cc1	.
CCCN1C(=O)CCc2cc(NC(=O)c3cc(Cl)ccc3OC)ccc21	-92.5
Cc1ccc2c(c1)c1cccc3c1n2CCN3CCC#N	-103.2
CCOc1cc2c(cc1OCC)C(c1ccccc1)N(c1ccc(C(=O)O)cc1)C(=O)C2 (centres undefined)	.
COc1ccc2cc1Oc1ccc(cc1)C[C@H]1c3cc(c(OC)cc3CCN1C)Oc1c(OC)c(OC)cc3c1[C@H](C2)N(C)CC3	-71.4!
Cc1cc(C)c(NC(=O)c2nnn(Cc3nc(-c4ccc(Cl)cc4)oc3C)c2C)c(C)c1	.
Cc1nc(CCN)n(-c2ccc(C(F)(F)F)cc2)n1	.
Cn1c(O)c(C2=c3ccccc3=NC2=O)c2ccccc21	.
CCN(CC)C(=O)c1sc(NC(=O)c2c(OC)cccc2OC)c(C#N)c1C	-82.9
c1ccc(CSc2nnc3c(n2)[nH]c2ccccc23)cc1	.
CN(C)S(=O)(=O)N1C[C@H](Oc2cccnc2)[C@@H]2OCCC[C@@H]21	.
COc1ccc(-c2nc3c(s2)CN(S(=O)(=O)c2cccc(F)c2)CC3)cc1	.
CNC(=O)c1ccc(-c2cc(NCCO)nc3[nH]ccc23)s1	.
SMILES	Tgondii IFNg
Cc1ccc(Nc2nc(C(=O)NCCC(C)C)nc3ccccc23)cc1	-87.2
Cc1ccc(S(=O)(=O)N2CCC3(CCC(C(=O)N4CCCC4)O3)CC2)cc1F (centres undefined)	.
COc1ccc(S(=O)(=O)Nc2ccc3c(c2)C(=O)N([C@H](C)CO)C[C@H](C)[C@H](CN(C)Cc2ccc(C(F)(F)F)cc2)OCCCC[C@H](C)O3)cc1	-110.9
CCn1c(CC2CCNCC2)nn(Cc2cc(C(C)C)on2)c1=O	.
O=C1CCc2cc(NS(=O)(=O)c3ccc(C(F)(F)F)cc3)ccc2N1	.
Cn1ncc2c(NCc3cnn4ccccc34)nc(-c3cccnc3)nc21	.
CCOc1ccc(NC(=O)c2nc(Nc3ccccc3)c3ccccc3n2)cc1	.
O=C1CCC[C@@H]2[C@@H]3CCC[N+]4([O-])CCC[C@H](CN12)[C@@H]34 (some centres undefined)	.
Cc1onc(-c2ccccc2)c1NC(=O)Nc1ccc(-n2ccc(C(F)(F)F)n2)cc1	.
CC(C)Oc1ccc(NC(=O)c2c3c(N4CCN(C)CC4)ncnc3n3ccccc23)cc1	.
COc1ccc(-c2ccc(N)nc2)c(C)c1	.
CCOC(=O)c1nc(Nc2cccc(C)c2)c2ccccc2n1	.
CNC(=O)c1ccc(-c2nc(CN3CCN(c4ccccc4)CC3)c(C)o2)cc1	.
O=C(CN1C(=O)CCc2cc(S(=O)(=O)N3CCCC3)ccc21)Nc1cccc(Br)c1	-108
Cn1nc(CN2CCCCC2)c2c1CN(C(=O)c1cccc(C#N)c1)C2	.
COc1ccc(S(=O)(=O)Nc2ccc3c(c2)C(=O)N([C@H](C)CO)C[C@@H](C)[C@H](CN(C)Cc2ccc(C(F)(F)F)cc2)OCCCC[C@@H](C)O3)cc1	-119.0
O=C(O)CCNC(=O)c1ccccc1	.
Cc1n[nH]c(C)c1Sc1ccccc1-n1cnnc1	.
CCc1nccn1CCCNC1CCSC1 (centres undefined)	.
CCn1ncc(C(=O)NCC(c2sccc2C)N(C)C)c1C (centres undefined)	.
CC(C)CN1C[C@@H]2c3nc(N4CCOCC4)ncc3CS(=O)(=O)[C@H]2C1	.
Cc1ccc(NC(=O)C2CCCCC2C(=O)O)cc1Cl (centres undefined)	.
COc1ccc(-c2ccc([C@H]3[C@@H](C#N)N(C(=O)NC(C)C)[C@H]3CO)cc2)cc1	-75.7
O=C(CC1CCNCC1)Nc1ccc2nccnc2c1	.

Compound activity (PubChem)
